Results published in PubChem BioAssay (NCI).
This is part of a sample that, as a whole, favours compounds with a hit. Of some 83,000 tested, about 20% had one in any assay.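 Negative percent growth values reflect cell death: -40 means 40% of the cells present at the start died, and -100 means all died.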 Activity calls are given as the source filed them. How the source made its calls: active means growth percent below 10; inactive means the rest.

Experiments:
Experiment in all cases: NCI-60 one-dose screen, 48 h (100 = growth as untreated, 0 = no growth, -100 = all killed)
SR leukemia = settings: 10 µM unless noted
RPMI-8226 leukemia = settings: 10 µM
OVCAR-8 ovarian = settings: 10 µM unless noted
OVCAR-5 ovarian = settings: 10 µM unless noted
OVCAR-4 ovarian = settings: 10 µM unless noted
SK-OV-3 ovarian = settings: 10 µM
IGROV1 ovarian = settings: 10 µM unless noted
OVCAR-3 ovarian = settings: 10 µM unless noted
HS 578T breast = settings: 10 µM unless noted
NCI/ADR-RES ovarian = settings: 10 µM unless noted
T-47D breast = settings: 10 µM
BT-549 breast = settings: 10 µM unless noted
MDA-MB-435 melanoma = settings: 10 µM unless noted
SW-620 colon = settings: 10 µM unless noted
HCT-116 colon = settings: 10 µM unless noted
HCC-2998 colon = settings: 10 µM unless noted
KM12 colon = settings: 10 µM unless noted
MCF7 breast = settings: 10 µM unless noted

Measured: growth

CCCCC(=O)N/N=C/c1cc(I)cc(I)c1O
inactive: SR leukemia 16.8% | RPMI-8226 leukemia 53% | OVCAR-8 ovarian 36.6% | OVCAR-5 ovarian 59.6% | OVCAR-4 ovarian 34.1% | SK-OV-3 ovarian 58.6% | IGROV1 ovarian 35.8% | OVCAR-3 ovarian 18.7% | HS 578T breast 76.6% | NCI/ADR-RES ovarian 23.9% | T-47D breast 52.1% | BT-549 breast 55.2% | MDA-MB-435 melanoma 56.7% | SW-620 colon 54.6% | HCT-116 colon 15.1% | HCC-2998 colon 66.5% | KM12 colon 53.2%

COc1ccc(C2OCC(C)(C)CO2)cc1OC
inactive: SR leukemia 100% | RPMI-8226 leukemia 95.6% | OVCAR-8 ovarian 105% | OVCAR-5 ovarian 100% | OVCAR-4 ovarian 104% | SK-OV-3 ovarian 107% | IGROV1 ovarian 139% | OVCAR-3 ovarian 117% | HS 578T breast 109% | NCI/ADR-RES ovarian 108% | T-47D breast 97.3% | BT-549 breast 109% | SW-620 colon 106% | MCF7 breast 104% | HCT-116 colon 109% | HCC-2998 colon 102% | KM12 colon 112%

O/N=C/c1cccs1
inactive: SR leukemia 96.8% | RPMI-8226 leukemia 112% | OVCAR-8 ovarian 98.3% | OVCAR-5 ovarian 100% | OVCAR-4 ovarian 115% | SK-OV-3 ovarian 118% | IGROV1 ovarian 108% | OVCAR-3 ovarian 119% | HS 578T breast 116% | NCI/ADR-RES ovarian 121% | T-47D breast 111% | BT-549 breast 112% | MDA-MB-435 melanoma 99.8% | SW-620 colon 104% | HCT-116 colon 102% | HCC-2998 colon 111% | KM12 colon 110%

O=C1/C(=C/c2ccc(Cl)cc2)CN(Cc2cn(CCCNc3ccnc4cc(Cl)ccc34)nn2)C/C1=C\c1ccc(Cl)cc1
active: SR leukemia -31.9% | RPMI-8226 leukemia -49.3% | OVCAR-8 ovarian -42.3% | OVCAR-5 ovarian -74.1% | OVCAR-4 ovarian -9.71% | SK-OV-3 ovarian -48.5% | IGROV1 ovarian -0.666% | OVCAR-3 ovarian -90.4% | HS 578T breast 9.27% | NCI/ADR-RES ovarian 2.36% | T-47D breast -10.8% | BT-549 breast -87.6% | MDA-MB-435 melanoma -86.7% | SW-620 colon -75.6% | HCT-116 colon -64.4% | HCC-2998 colon -88% | KM12 colon -75.1%

O=c1[nH]c(-c2ccncc2)nc2sc3c(c12)CCCCCC3
inactive: SR leukemia 40% | RPMI-8226 leukemia 91% | OVCAR-8 ovarian 69.2% | OVCAR-5 ovarian 80% | SK-OV-3 ovarian 31.5% | IGROV1 ovarian 69.5% | OVCAR-3 ovarian 74.1% | HS 578T breast 85.9% | NCI/ADR-RES ovarian 55% | T-47D breast 24.6% | BT-549 breast 98.9% | SW-620 colon 72.2% | MCF7 breast 77.4% | HCT-116 colon 46.6% | HCC-2998 colon 101% | KM12 colon 84.4%
active: OVCAR-4 ovarian 1.18%

Cn1c2c(cc(S(=O)(=O)c3ccccc3)c1=O)CCc1c-2cnn1-c1ccccc1Cl
inactive: SR leukemia 80.2% | RPMI-8226 leukemia 91.7% | OVCAR-8 ovarian 88.6% | OVCAR-5 ovarian 96.5% | OVCAR-4 ovarian 101% | SK-OV-3 ovarian 88.7% | IGROV1 ovarian 107% | OVCAR-3 ovarian 110% | HS 578T breast 117% | NCI/ADR-RES ovarian 113% | T-47D breast 68% | BT-549 breast 101% | MDA-MB-435 melanoma 100% | SW-620 colon 116% | HCT-116 colon 109% | HCC-2998 colon 118% | KM12 colon 112%

O=[N+]([O-])c1ccc2nc(N/N=C/c3ccc(O)cc3)sc2c1
inactive: SR leukemia 18.2% | RPMI-8226 leukemia 28.3% | OVCAR-8 ovarian 59.9% | OVCAR-5 ovarian 113% | OVCAR-4 ovarian 56% | SK-OV-3 ovarian 82.4% | IGROV1 ovarian 46.6% | OVCAR-3 ovarian 51.3% | HS 578T breast 83.5% | NCI/ADR-RES ovarian 81.7% | T-47D breast 35.1% | BT-549 breast 28.6% | MDA-MB-435 melanoma 47.7% | SW-620 colon 63.7% | MCF7 breast 57.9% | HCT-116 colon 23.3% | KM12 colon 33.4%

COc1cc(C(=O)N(C(C)C)C2CCCCC2)cc(OC)c1OC
inactive: SR leukemia 99.5% | RPMI-8226 leukemia 88.5% | OVCAR-8 ovarian 90.3% | OVCAR-5 ovarian 109% | OVCAR-4 ovarian 107% | SK-OV-3 ovarian 91.3% | IGROV1 ovarian 105% | OVCAR-3 ovarian 113% | HS 578T breast 102% | NCI/ADR-RES ovarian 96.1% | T-47D breast 107% | BT-549 breast 143% | MDA-MB-435 melanoma 107% | SW-620 colon 107% | MCF7 breast 86.2% | HCT-116 colon 122% | KM12 colon 102%

O=C1C(OCCOc2ccccc2)=C(OCCOc2ccccc2)C(=O)c2ccccc21
inactive: SR leukemia 60.1% | RPMI-8226 leukemia 78.8% | OVCAR-8 ovarian 86.8% | OVCAR-5 ovarian 124% | OVCAR-4 ovarian 44.8% | SK-OV-3 ovarian 57.9% | IGROV1 ovarian 62.7% | OVCAR-3 ovarian 78.2% | HS 578T breast 60.3% | NCI/ADR-RES ovarian 68.8% | T-47D breast 78.2% | BT-549 breast 27.4% | MDA-MB-435 melanoma 75.8% | SW-620 colon 45.1% | MCF7 breast 64% | HCT-116 colon 26% | KM12 colon 57.8%

CCSc1nnc2c3cc(Br)ccc3n(C)c2n1
inactive: SR leukemia 92.7% | RPMI-8226 leukemia 104% | OVCAR-8 ovarian 97.2% | OVCAR-5 ovarian 105% | OVCAR-4 ovarian 98% | SK-OV-3 ovarian 105% | IGROV1 ovarian 90.8% | OVCAR-3 ovarian 109% | HS 578T breast 111% | NCI/ADR-RES ovarian 109% | BT-549 breast 95.6% | MDA-MB-435 melanoma 104% | SW-620 colon 103% | MCF7 breast 84.3% | HCT-116 colon 95.6% | HCC-2998 colon 111% | KM12 colon 103%

O=C(CC(O)c1ccccc1)Nc1ccccn1 (stereo not given)
inactive: SR leukemia 86.9% | RPMI-8226 leukemia 93.8% | OVCAR-8 ovarian 100% | OVCAR-5 ovarian 104% | OVCAR-4 ovarian 97.1% | SK-OV-3 ovarian 94% | IGROV1 ovarian 108% | OVCAR-3 ovarian 108% | HS 578T breast 106% | NCI/ADR-RES ovarian 106% | T-47D breast 94.1% | MDA-MB-435 melanoma 97.9% | SW-620 colon 109% | MCF7 breast 103% | HCT-116 colon 97.6% | HCC-2998 colon 102% | KM12 colon 103%

Clc1ccc(Nc2ccnc(N3CCN(c4ccnc5cc(Cl)ccc45)CC3)n2)cc1
active: IGROV1 ovarian -4.05%
inactive: SR leukemia 37.2% | RPMI-8226 leukemia 34.5% | OVCAR-8 ovarian 61.4% | OVCAR-5 ovarian 70.6% | OVCAR-4 ovarian 41.9% | SK-OV-3 ovarian 62.5% | OVCAR-3 ovarian 35.5% | HS 578T breast 49.1% | T-47D breast 15.2% | BT-549 breast 52.2% | MDA-MB-435 melanoma 13.3% | SW-620 colon 48.5% | MCF7 breast 17.5% | HCT-116 colon 13.5% | HCC-2998 colon 64.7% | KM12 colon 36.8%

NC(=O)c1cc(I)ccc1NC(=O)COc1ccccc1
active: RPMI-8226 leukemia 9.76% | SK-OV-3 ovarian -2.65% | NCI/ADR-RES ovarian 4.28% | MDA-MB-435 melanoma -56%
inactive: SR leukemia 20.2% | OVCAR-8 ovarian 15.9% | OVCAR-5 ovarian 39.1% | OVCAR-4 ovarian 78.9% | IGROV1 ovarian 44.2% | OVCAR-3 ovarian 12% | HS 578T breast 36.6% | BT-549 breast 69.3% | SW-620 colon 23.5% | MCF7 breast 17.7% | HCT-116 colon 19% | HCC-2998 colon 13.9% | KM12 colon 19.9%

O=S(=O)(/N=C1C=C/C(=N\S(=O)(=O)c2ccccc2)c2ccccc2\1)c1ccccc1
inactive: SR leukemia 107% | RPMI-8226 leukemia 77.9% | OVCAR-8 ovarian 94.9% | OVCAR-5 ovarian 114% | OVCAR-4 ovarian 91.9% | SK-OV-3 ovarian 104% | IGROV1 ovarian 112% | OVCAR-3 ovarian 101% | HS 578T breast 112% | NCI/ADR-RES ovarian 102% | T-47D breast 93.1% | BT-549 breast 104% | SW-620 colon 112% | MCF7 breast 84.1% | HCT-116 colon 94.5% | KM12 colon 101%

COc1ccc(CSc2nc3cc(OC)c(OC)cc3c(=O)n2-c2ccc(Cl)cc2)cc1
inactive: SR leukemia 102% | RPMI-8226 leukemia 90.8% | OVCAR-8 ovarian 98.7% | OVCAR-5 ovarian 94.2% | OVCAR-4 ovarian 103% | SK-OV-3 ovarian 105% | IGROV1 ovarian 104% | OVCAR-3 ovarian 103% | HS 578T breast 97.1% | T-47D breast 95.4% | BT-549 breast 100% | MDA-MB-435 melanoma 98% | SW-620 colon 99.2% | MCF7 breast 101% | HCT-116 colon 98.4% | HCC-2998 colon 108% | KM12 colon 102%

COc1ccc(NC(=O)COc2ccccc2)c(C(N)=O)c1
inactive: SR leukemia 24.5% | RPMI-8226 leukemia 11.9% | OVCAR-8 ovarian 35.2% | OVCAR-5 ovarian 43.6% | OVCAR-4 ovarian 87.7% | IGROV1 ovarian 46% | HS 578T breast 27.9% | BT-549 breast 55.9% | SW-620 colon 27.1% | MCF7 breast 23.8% | HCT-116 colon 25.9% | HCC-2998 colon 46.5% | KM12 colon 25.2%
active: SK-OV-3 ovarian 4.18% | OVCAR-3 ovarian 0.699% | NCI/ADR-RES ovarian 5.8% | MDA-MB-435 melanoma -70%

CC(=O)OC[C@H](O)[C@@]1(O)CC[C@H]2[C@@H]3CCC4=CC(=O)CC[C@]4(C)[C@H]3[C@@H](O)C[C@@]21C
inactive: SR leukemia 99.9% | RPMI-8226 leukemia 89.8% | OVCAR-8 ovarian 98.5% | OVCAR-5 ovarian 96.6% | OVCAR-4 ovarian 105% | SK-OV-3 ovarian 90.8% | IGROV1 ovarian 111% | OVCAR-3 ovarian 108% | HS 578T breast 114% | NCI/ADR-RES ovarian 102% | T-47D breast 113% | MDA-MB-435 melanoma 119% | SW-620 colon 102% | MCF7 breast 112% | HCT-116 colon 98.4% | HCC-2998 colon 103% | KM12 colon 105%

O=C1/C(=C/c2ccc(F)cc2)CN(Cc2cn(CCNc3ccnc4cc(Cl)ccc34)nn2)C/C1=C\c1ccc(F)cc1
inactive: OVCAR-4 ovarian 23.3% | HS 578T breast 18.2%
active: SR leukemia -23.7% | RPMI-8226 leukemia -31% | OVCAR-8 ovarian -5.64% | OVCAR-5 ovarian -57.6% | SK-OV-3 ovarian -27.1% | IGROV1 ovarian 0.407% | OVCAR-3 ovarian -39.7% | NCI/ADR-RES ovarian 4.23% | T-47D breast -31.2% | BT-549 breast -91.1% | SW-620 colon -70.5% | MCF7 breast -79.6% | HCT-116 colon -84.5% | HCC-2998 colon -92.1% | KM12 colon -71.4%
